A short description of test [1]: ATG_CMV_CIS: Attagene CIS-FACTORIAL HepG2 Assay for human CMV (Internal Marker) (AID 2282928).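 Also: endpoint acts as a background internal control marker rather than a target.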 Conditions: HepG2 CMV promoter reporter, transcription factor profiling; actives raise or lower the signal. A digest of the protocol:
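Endogenous transcription factor activity read in HepG2 via transfected cis-promoter reporter units. After 24 h dosing, reporter mRNA measured by RT-PCR/capillary electrophoresis; gain or loss of signal fit relative to DMSO.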

Test [2] in a line: ATG_DR4_LXR_CIS: Attagene CIS-FACTORIAL HepG2 Assay for human Liver X Receptor (LXR), DR4 submotif (AID 2282929). Conditions: HepG2 Attagene DR4 cis-reporter, mRNA transcription; actives raise or lower the signal. An outline of the steps:
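Total RNA from 24 h-treated, MRTU-transfected HepG2 cells underwent reverse transcription, PCR, fluorescent primer extension and restriction digestion before capillary electrophoresis. Both increases and decreases in reporter signal were fitted against DMSO.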

The nature of test [3]: ATG_AP_2_CIS: Attagene CIS-FACTORIAL HepG2 Assay for human Activator Protein 2 (AP-2) (AID 2282932). Conditions: HepG2 AP-2 cis-reporter, Attagene transcription factor profiling; actives raise or lower the signal. An outline of the steps: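 HepG2 cells transiently transfected with cis-element reporter units and exposed for 24 h. Reporter mRNA measured by RT-PCR, FAM labelling, HpaI digestion and capillary electrophoresis. Changes in either direction fitted relative to DMSO.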

In test [4] the target is Transcription factor E2F1 (Homo sapiens) (UniProt Q01094). The experiment in a line: ATG_E2F_CIS: Attagene CIS-FACTORIAL HepG2 Assay for human E2F Transcription Factor 1 (AID 2282935). The note with it: HepG2 Attagene cis-reporter, E2F reporter RNA transcripts; actives raise or lower the signal. An outline of the steps:
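Endogenous E2F1 activity read through cis-promoter reporter units transfected into HepG2. After 24 h compound treatment, reporter mRNA measured by RT-PCR, HpaI digestion and capillary electrophoresis. Bidirectional fit versus DMSO.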

Test [5] can be described thus: ATG_M_61_CIS: Attagene CIS-FACTORIAL HepG2 Assay for M61 Transcription Factor (Internal Marker) (AID 2282937). Conditions: HepG2 Attagene CIS-FACTORIAL M61 internal marker reporter; actives raise or lower the signal. A digest of the protocol: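 Transfect HepG2 with MRTUs; dose 24 h; isolate RNA; reverse-transcribe with DNase I treatment; PCR-amplify, FAM-label and cut with HpaI for 2 h at 37 C; resolve by CE. Bidirectional fitting against DMSO.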

The nature of test [6]: ATG_EGR_CIS: Attagene CIS-FACTORIAL HepG2 Assay for human Early Growth Response 1 (EGR1) (AID 2282938). Conditions: HepG2 Attagene CIS-FACTORIAL EGR reporter mRNA; actives raise or lower the signal. A digest of the protocol: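 After a 24 h treatment of transiently transfected HepG2 cells, total RNA was reverse-transcribed and reporter sequences PCR-amplified, labelled and run on capillary electrophoresis. Reporters sit under cis-regulatory promoters sensing endogenous factors.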

Test [7] in a line: ATG_Ets_CIS: Attagene CIS-FACTORIAL HepG2 Assay for human Erythroblast Transformation Specific (ETS) (AID 2282941). The note with it: HepG2 ETS cis-reporter transcription, actives raise or lower the signal. An outline of the steps:
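Steps: transfect HepG2 with multiple reporter units; treat compound 24 h; isolate RNA, DNase-treat, reverse-transcribe; PCR-amplify, label with 6-FAM, digest with HpaI; separate by capillary electrophoresis. Activity fitted both directions versus DMSO.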

Test [8] deals with Hepatocyte nuclear factor 3-beta (Homo sapiens) (UniProt Q9Y261). The experiment in a line: ATG_FoxA2_CIS: Attagene CIS-FACTORIAL HepG2 Assay for human Forkhead box A2 (FOXA2) (AID 2282942). Conditions: HepG2 cis-reporter transcription factor activity, 24 h; actives raise or lower the signal. An outline of the steps:
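24 h dosing of HepG2 bearing cis-reporter constructs; mRNA readout by RT-PCR/CE fluorescence; bidirectional fit, DMSO baseline.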

Test [9] in a line: ATG_FoxO_CIS: Attagene CIS-FACTORIAL HepG2 Assay for human Forkhead box O (FoxO) (AID 2282943). Conditions: HepG2 Attagene cis-reporter, FoxO element, mRNA; actives raise or lower the signal. A digest of the protocol:
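Read-out: fluorescence of 6-FAM-labelled reporter cDNA fragments resolved by capillary electrophoresis. Transiently transfected HepG2 cells were dosed for 24 h; activity fitted in both directions relative to DMSO controls.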

The nature of test [10]: ATG_GATA_CIS: Attagene CIS-FACTORIAL HepG2 Assay for human GATA Binding Protein (AID 2282944). The note with it: HepG2 GATA cis-element reporter, Attagene multiplex mRNA; actives raise or lower the signal. An outline of the steps: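 DMSO serves as negative control and baseline for bidirectional fitting of reporter mRNA changes. HepG2 cells bearing transiently transfected cis-promoter reporters were exposed 24 h; transcripts detected via RT-PCR and capillary electrophoresis.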

Test [11] is described as follows: ATG_ISRE_CIS: Attagene CIS-FACTORIAL HepG2 Assay for human Interferon Regulatory Factor 1 (IRF1) binding to an Interferon-Stimulated Response Element (ISRE) (AID 2282948). Conditions: HepG2 ISRE cis-reporter (Attagene), mRNA transcription readout; actives raise or lower the signal. A digest of the protocol:
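Transfected HepG2 (multiple reporter transcription units, cis elements) dosed 24 h. RNA → oligo(dT) RT → PCR → 6-FAM primer extension → HpaI → CE. DMSO = negative control/baseline.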

The nature of test [12]: ATG_M_32_CIS: Attagene CIS-FACTORIAL HepG2 Assay for M32 Transcription Factor (Internal Marker) (AID 2282949).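 Also: background control marker of the multiplexed CIS panel rather than a real target.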 Conditions: HepG2 Attagene cis-factorial M32 reporter, mRNA; actives raise or lower the signal. An outline of the steps:
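Fluorescent capillary electrophoresis peaks of HpaI-digested, FAM-labelled RT-PCR reporter products give the signal. Source: transiently transfected human liver HepG2 cells, 24 h after chemical dosing; bidirectional fitting against DMSO.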

The nature of test [13]: ATG_MRE_CIS: Attagene CIS-FACTORIAL HepG2 Assay for human Metal Responsive Element (MRE) (AID 2282954). The note with it: HepG2 MRE cis-reporter transcription, Attagene multiplex; actives raise or lower the signal. An outline of the steps: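 HepG2 cells transiently transfected with cis-element-driven reporter units; mRNA measured 24 h after dosing. Reporter transcripts quantified by RT-PCR, FAM labelling, HpaI digestion and capillary electrophoresis; bidirectional fit versus DMSO.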

Test [14] concerns the target Paired box protein Pax-6 (Homo sapiens) (UniProt P26367). The experiment in a line: ATG_Pax6_CIS: Attagene CIS-FACTORIAL HepG2 Assay for human Paired Box 6 (PAX6) (AID 2282956). Conditions: HepG2 CIS-FACTORIAL PAX6 reporter transcription, RNA readout; actives raise or lower the signal. An outline of the steps: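 Transient MRTU transfection of HepG2 → compound exposure 24 h → TriZol RNA, oligo(dT) RT → PCR, 6-FAM primer extension, HpaI cut → capillary electrophoresis; activity fitted both directions against DMSO.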

The nature of test [15]: ATG_PXRE_CIS: Attagene CIS-FACTORIAL HepG2 Assay for human Pregnane X Receptor Element (PXRE) (AID 2282957). The note with it: HepG2 Attagene CIS-FACTORIAL PXRE reporter, mRNA; actives raise or lower the signal. A digest of the protocol:
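Transiently transfected HepG2 cells were dosed and incubated for 24 h. RNA was then isolated, DNase-treated, reverse-transcribed and reporter sequences amplified. Labeled, HpaI-digested fragments were quantified by capillary electrophoresis against DMSO.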

A short description of test [16]: ATG_Sox_CIS: Attagene CIS-FACTORIAL HepG2 Assay for human SRY-box transcription factor (SOX) (AID 2282960). Conditions: HepG2 Attagene cis-factorial SOX reporter, mRNA; actives raise or lower the signal. An outline of the steps:
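HepG2, cis reporter units, 24 h exposure. Reporter mRNA: RT-PCR → FAM labelling → HpaI → CE fluorescence. Bidirectional fit vs DMSO.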

Test [17] can be described thus: ATG_SREBP_CIS: Attagene CIS-FACTORIAL HepG2 Assay for human Sterol Regulatory Element Binding (SREBP) (AID 2282962). Conditions: HepG2 Attagene cis-factorial SREBP reporter, mRNA; actives raise or lower the signal. An outline of the steps:
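Transfected HepG2 (cis-regulated reporter library, endogenous TFs) → compound 24 h → total RNA → oligo(dT) RT → reporter-specific PCR → FAM primer extension, HpaI cut → CE fluorescence. Fit bidirectional vs DMSO.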

Test [18] can be described thus: ATG_TCF_b_cat_CIS: Attagene CIS-FACTORIAL HepG2 Assay for human T-Cell-Factor with beta-catenin (TCF/b-cat) (AID 2282965). The note with it: HepG2 TCF/beta-catenin cis-reporter transcription, actives raise or lower the signal. An outline of the steps: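 HepG2, transient MRTU transfection, cis-element-driven reporters (endogenous TFs). 24 h compound exposure. Readout: reporter mRNA by RT-PCR + 6-FAM primer extension, HpaI digest, capillary electrophoresis. Gain/loss fit vs DMSO baseline.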

Test [19] can be described thus: ATG_TAL_CIS: Attagene CIS-FACTORIAL HepG2 Assay for human TAL Basal Promoter (AID 2282966).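 Also: background control endpoint measuring basal TAL promoter reporter mRNA not a specific factor.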 Conditions: HepG2 Attagene cis-factorial TAL promoter reporter; actives raise or lower the signal. A digest of the protocol: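 Readout: reporter mRNA, fluorescence by CE. System: HepG2, transient multi-reporter transfection, endogenous TF activity. Exposure: 24 h. Analysis: bidirectional, DMSO-normalized; background control.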

Test [20] in a line: ATG_TGFb_CIS: Attagene CIS-FACTORIAL HepG2 Assay for human Transforming Growth Factor (TGF) (AID 2282967). Conditions: HepG2 Attagene CIS TGFb reporter, mRNA transcription; actives raise or lower the signal. A digest of the protocol: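 Transcript-level reporter readout: HepG2 transfectants, 24 h exposure, RNA to cDNA, reporter-specific PCR, fluorescent primer extension, capillary sizing against ROX standards. Gain- or loss-of-signal relative to DMSO.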

As usually defined, the AC50 is the midpoint of the concentration-response curve, whichever way the signal moves.

Active and inactive are the calls of the source. The calls were made as follows: active = hit-call score of the fitted dose curve at least 0.9, where 1 is the maximum; inactive = score below 0.9.

Transcription factor E2F1 (Homo sapiens), sequence (Q01094 whole entry, looked up): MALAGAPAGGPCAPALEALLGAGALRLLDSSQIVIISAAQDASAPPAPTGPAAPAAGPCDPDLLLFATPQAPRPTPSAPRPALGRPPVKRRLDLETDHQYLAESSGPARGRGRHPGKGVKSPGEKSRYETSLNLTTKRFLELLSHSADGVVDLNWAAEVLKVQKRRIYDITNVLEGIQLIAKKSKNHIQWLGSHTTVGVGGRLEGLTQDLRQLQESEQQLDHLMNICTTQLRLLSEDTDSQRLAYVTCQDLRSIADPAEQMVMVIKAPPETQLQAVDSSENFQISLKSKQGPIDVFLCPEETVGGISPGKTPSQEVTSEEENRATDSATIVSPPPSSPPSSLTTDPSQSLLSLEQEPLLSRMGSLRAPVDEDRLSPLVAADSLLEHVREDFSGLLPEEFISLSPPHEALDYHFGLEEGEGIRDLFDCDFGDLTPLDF
Hepatocyte nuclear factor 3-beta (Homo sapiens), sequence (Q9Y261 whole entry, looked up): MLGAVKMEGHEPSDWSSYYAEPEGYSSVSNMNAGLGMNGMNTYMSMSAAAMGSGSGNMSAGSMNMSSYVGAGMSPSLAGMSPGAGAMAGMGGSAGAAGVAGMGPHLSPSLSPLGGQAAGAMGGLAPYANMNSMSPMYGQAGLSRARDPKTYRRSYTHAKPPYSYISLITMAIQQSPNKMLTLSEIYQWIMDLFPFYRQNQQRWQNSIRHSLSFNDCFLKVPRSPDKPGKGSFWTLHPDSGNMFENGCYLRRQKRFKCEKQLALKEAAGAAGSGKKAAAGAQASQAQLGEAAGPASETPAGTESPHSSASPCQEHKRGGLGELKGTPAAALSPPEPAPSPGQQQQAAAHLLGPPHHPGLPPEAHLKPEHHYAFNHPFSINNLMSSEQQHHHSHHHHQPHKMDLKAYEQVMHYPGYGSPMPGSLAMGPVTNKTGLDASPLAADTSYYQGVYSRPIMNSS
Paired box protein Pax-6 (Homo sapiens), sequence (P26367 whole entry, looked up): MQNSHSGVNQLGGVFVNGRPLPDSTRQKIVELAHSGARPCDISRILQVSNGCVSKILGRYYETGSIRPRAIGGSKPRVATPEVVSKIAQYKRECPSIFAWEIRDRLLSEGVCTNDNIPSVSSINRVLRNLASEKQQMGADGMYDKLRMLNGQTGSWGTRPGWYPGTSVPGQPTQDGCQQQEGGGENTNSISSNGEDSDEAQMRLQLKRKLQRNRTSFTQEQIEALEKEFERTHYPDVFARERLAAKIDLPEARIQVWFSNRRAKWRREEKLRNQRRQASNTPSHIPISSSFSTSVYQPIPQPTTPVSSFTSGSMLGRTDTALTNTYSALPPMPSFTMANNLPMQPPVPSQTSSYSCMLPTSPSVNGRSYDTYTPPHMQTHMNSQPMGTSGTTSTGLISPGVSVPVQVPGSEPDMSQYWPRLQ

As for `COCC(=O)N(c1c(C)cccc1C)N1CCOC1=O`, the compound was classed as inactive in test [1], in test [2], in [3], in test [4], in test [5] and in test [6]. Also, the compound was classed as inactive in test [7], in [8], in [9], in test [10], in [11] and in test [12]. Also, the compound was classed as inactive in test [13], in [14], in test [16], in [17], in test [18] and in [19]. For the same compound, the outcome in test [20] was inactive. The concentration at half-maximal activity (AC50) in test [15] was 29.9 µM (active).

Take `O=C(NCNC(=O)NC1C(=O)NC(=O)N1CO)NC1C(=O)NC(=O)N1CO` (stereo not given): the result in [1], in test [2], in [3], in test [4], in [5] and in [6] was inactive. The compound was called inactive in test [7], in [8], in test [9], in [10], in test [11] and in test [12]. The outcome in test [15], in test [16], in test [17], in test [18] and in test [19] was inactive. In addition, the figures for the AC50 in test [13], in [14] and in [20] were 162 µM (active), 133 µM (active) and 100 µM (active), respectively.

Regarding `[Cl][Sb]([Cl])[Cl]`, the compound was classed as inactive in [1], in test [2], in test [3], in test [4], in test [5] and in test [7]. Besides, the outcome in [8], in [9], in test [10], in test [11], in [12] and in [13] was inactive. In addition, the compound was called inactive in test [15], in [16], in [17], in [19] and in test [20]. For the same compound, the AC50 in test [6] was 140 µM (active); in test [14] it was 133 µM (active); in test [18], 186 µM (active).

On to `C=C(Cl)Cl`, for which the call in test [1], in [2], in test [3], in [4], in test [5] and in test [6] was inactive. The compound was classed as inactive in test [7], in test [8], in test [9], in test [10], in test [11] and in test [12]. Besides, the compound was classed as inactive in test [13], in test [14], in [16], in test [17], in test [18] and in test [19]. The compound was classed as inactive in test [20]. The half-maximal activity concentration (AC50) in [15] is 50.8 µM (active).

On to `Cc1ccc(N(SC(F)(Cl)Cl)S(=O)(=O)N(C)C)cc1`, for which the half-maximal activity concentration (AC50) in [1] is 15.8 µM (active); in test [2] it was 15.2 µM (active); in test [6], 11.1 µM (active); in test [11], 14.7 µM (active); in [13], 15.8 µM (active); in test [14] it was 17.9 µM (active). In addition, the half-maximal activity concentration (AC50) in [16] is 18.5 µM (active); in [18] it was 16.6 µM (active). The compound was called inactive in test [3], in test [4], in test [5], in test [7], in test [8] and in [9]. Moreover, the compound was called inactive in test [10], in test [12], in test [15], in test [17], in test [19] and in test [20].

Turning to `c1ccc(P(c2ccccc2)c2ccccc2)cc1`, the result in test [1], in test [3], in test [4], in test [5], in [6] and in test [7] was inactive. In addition, the outcome in [8], in test [9], in test [10], in [11], in test [12] and in [13] was inactive. Further, the compound was classed as inactive in test [14], in [16], in test [17], in test [19] and in [20]. Moreover, the concentration at half-maximal activity (AC50) in [2] is 31.5 µM (active); in [15], 4.59 µM (active); in test [18] it was 158 µM (active).

These data come from PubChem BioAssay (EPA / NIEHS).
